# High-throughput results as filed in PubChem.
# Hits are enriched below; roughly 3.9% of the tested compounds scored in any of these assays.
# BH1578 lux ind = inducers of Vibrio cholerae quorum light production without autoinducers. V. cholerae BH1578 lux reporter, luminescence, 6 h. activation, % at 18.7 µM. hit rate 0.16% among 350,000. AID 588436; in the data active = activation mostly above about 9.7%, no sharp cut-off; inconclusive = no clear call, values can overlap the other calls; inactive = mostly below about 3.7%
# MazF activator = increases E. coli MazEF RNase cleavage of RNA; P0AE70; FAM/BHQ RNA-DNA oligo cleavage fluorescence, 5 h; activation, % at 20 µM; hit rate 0.32% among 350,000; AID 504720; in the data active = activation above about 50%
# Target sequence (P0AE70 whole entry, looked up): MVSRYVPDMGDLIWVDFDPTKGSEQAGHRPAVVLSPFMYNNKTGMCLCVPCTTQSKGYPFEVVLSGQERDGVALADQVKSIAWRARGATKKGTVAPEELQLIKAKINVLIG
# Anthrax LF inh2 = inhibitors of Bacillus anthracis lethal factor protease; P15917; hit rate 0.12% among 360,000; multiplex microsphere protease cleavage assay, LF; AID 588501; inhibition, % at 10 µM; note: plate controls were buffer without enzyme for full effect and enzyme alone for no effect
# BoNT F protease = blocks Botulinum neurotoxin F light chain protease | Multiplex microsphere protease cleavage assay, flow cytometry | inhibition, % at 10 µM | hit rate 0.22% among 360,000; in the data active = inhibition above about 35%, passing the limit was not always enough; inconclusive = no clear call, values can overlap the other calls; note: plate controls were buffer without enzyme for full effect and enzyme alone for no effect
# Bead autofluor = compound fluorescence in toxin protease inhibitor counterscreen. hit rate 3.1% among 360,000. AID 624483. compound autofluorescence counterscreen, microsphere flow cytometry; active compounds read high. fluorescence intensity (no concentration beside the values); in the data active = fluorescence intensity above about 16000; inconclusive = no clear call, values can overlap the other calls
# BoNT-A LC inh2 = blocks Botulinum neurotoxin A light chain protease; multiplex microsphere protease substrate cleavage, flow cytometry; hit rate 0.17% among 360,000; AID 588499; inhibition, % at 10 µM; note: plate controls were buffer without enzyme for full effect and enzyme alone for no effect
# Active calls of the source: *; i = inactive; u = inconclusive; x = no result shown. Cut-off read from the data, not from the text of the source, unless noted: active = inhibition above about 30%; inconclusive = no clear call, values can overlap the other calls; inactive = below that.
SMILES,BH1578 lux ind,MazF activator,Anthrax LF inh2,BoNT F protease,Bead autofluor,BoNT-A LC inh2
Cc1ccc(C(=O)Oc2ccc(C(=O)COC(=O)c3cnccn3)cc2)cc1,4.2,0.1,-0.2,1.7,16162*,0.4
O=C1C(C=NCCCn2ccnc2)=C(O)c2ccccc21,-0.3,9.4,-9.8,8.8,4063,0.0
O=C1CC(NS(=O)(=O)c2cccs2)CN1c1cccc(F)c1 (stereo not given),i,0.2,-0.7,-7.0,5410,-1.1
O=C(Cn1[nH]c(=O)c2ccccc2c1=O)N1CCN(S(=O)(=O)c2ccc(Cl)cc2)CC1,-0.4,-0.4,1.5,-0.7,3739,-0.2
CC1SC(c2ccc(F)cc2)NC1=O (stereo not given),0.1,6.5,-2.5,-0.9,2072,-0.7
Cn1c(N/N=C/c2c[nH]c3ccccc23)nc2ccccc21,-0.3,5.6,-6.8,-20.7,4158,0.2
O=[N+]([O-])c1ccc(NN=Cc2cccc3ccccc23)cc1,1.7,8.0,7.9,4.9,2890,2.4
COc1cccc(CNC(=O)CSc2ccc(-c3cccs3)nn2)c1,i,1.6,2.5,-4.1,4550,2.3
O=C(c1ccccc1)c1ncc(C(F)(F)F)cc1Cl,-0.2,-1.5,-1.7,-4.7,20699*,-1.9
CCn1c2ccccc2c2cc(NC(=O)CSc3nnc(-c4ccc(OC)cc4)n3N)ccc21,i,3.9,-2.4,-2.3,24502*,-1.7
CN(C)/C=N/c1ncc(C(=O)c2ccc(Cl)cc2Cl)s1,-0.4,0.8,-1.7,-3.4,4572,-0.8
CCOC(=O)/C=C1\SCC(=O)N1CC(=O)Nc1ccc(OC)c(OC)c1,i,8.4,1.2,-2.6,3678,-0.8
CCOC(=O)c1[nH]c(=O)[nH]c1CSc1nc(C)cc(C)n1,i,1.1,-1.7,-3.3,4731,-0.2
COc1ccccc1N(C)S(=O)(=O)c1ccc(C(=O)OCC(=O)N(C(C)C)C(C)C)cc1,-3.3,3.8,-0.9,-3.4,3470,0.0
O=C(C1CCN(S(=O)(=O)N2CCOCC2)CC1)N1CCC2(CC1)OCCO2,-0.2,1.9,-1.5,5.4,22049*,2.1
CC(C)Oc1ccc(C(=O)NC2(C(F)(F)F)N=C3SCCN3C2=O)cc1 (stereo not given),-1.2,0.2,0.2,-3.1,20653*,u
COc1ccc(C(=O)c2ccc(Br)cc2)cc1,-0.2,4.5,0.3,1.9,20227*,1.5
CN1CCN(c2nc(-c3ccccn3)nc3ccccc23)CC1,-0.6,2.9,-0.9,-1.4,23212*,-1.0
O=C1CCC(C(=O)Nc2ccc([N+](=O)[O-])cc2)N1 (stereo not given),i,-0.8,-3.0,5.5,4721,3.6
O=C(CCc1nc(-c2ccc(Cl)cc2)no1)NC1CCCCC1,-0.3,-1.9,0.7,8.7,4969,2.7
CC(=O)N(Cc1ccccc1)Cc1nc2sc(C)c(C)c2c(=O)[nH]1,i,7.3,-6.5,-3.1,3475,-0.9
CC(=O)NC1(C(F)(F)F)N=C2SCCN2C1=O (stereo not given),i,-2.7,-1.4,-9.2,22076*,u
Cc1c(C2N3CC4(C)CN2CC(C)(C3)C4=O)c2ccccc2n1C (stereo not given),i,21.5,-9.8,1.8,22039*,1.3
Cn1c(=O)c2c(nc(CN3CCN(C(=O)c4ccco4)CC3)n2CCc2ccccc2)n(C)c1=O,-5.8,0.5,-0.8,2.9,21635*,3.1
Cn1c(CSCc2ccccc2)n[nH]c1=S,-3.0,4.1,-6.1,3.6,9487,1.4
SMILES,BH1578 lux ind,MazF activator,Anthrax LF inh2,BoNT F protease,Bead autofluor,BoNT-A LC inh2
C=CCNc1cc(N2CCCC2)ccc1[N+](=O)[O-],0.3,-2.3,-3.5,1.8,2727,0.2
COc1ccc2[nH]c3c(=O)n(CCCCC(=O)N4CCCC4)c(=S)[nH]c3c2c1,-0.7,5.2,-1.0,-0.4,23557*,0.0
CC(=O)c1ccc(NC(=O)CSCCO)cc1,-0.2,-0.8,-5.2,-1.0,19947*,0.0
Nn1c(SCC(=O)Nc2ccc(F)cc2)nnc1-c1cccnc1,i,-4.0,2.4,14.5,19014*,u
COc1cccc(C(=O)N(C)Cc2c(C)nn(C3CCS(=O)(=O)C3)c2C)c1 (stereo not given),-0.7,-23.9,-8.2,2.3,2858,-0.1
COc1ccc(CN(C)c2ncnc(N)n2)cc1,16.7*,2.2,1.2,-4.2,2617,-0.2
Cc1ccc(OCC(=O)NNC(=O)C(=O)N2CCCC2)c(C)c1,i,9.0,-1.0,1.0,2439,0.8
